Screening data (PubChem BioAssay)
In the library only some 5.7% were active in any assay of this set; here they are far more common.
DAX1 inh-1: DAX1 (NR0B1) inhibitors, primary screen, cell-based, HEK293, Gal4-DAX1, luciferase luminescence; HEK293 Gal4-DAX1 luciferase reporter; 340,000 compounds, 0.99% hits; Nuclear receptor subfamily 0 group B member 1 (Homo sapiens), P51843; inhibition, % at 6.75 µM;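 active means inhibition above the mean over all tested compounds plus 3 SD, cut at about 4.2% in these data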;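 further: 0% = DAX1-transfected cells with DMSO and 100% = empty-vector control cells with DMSO; inhibition shows as a rise in luminescence from relieved DAX1 repression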
Target sequence (P51843 207-470 limits assumed): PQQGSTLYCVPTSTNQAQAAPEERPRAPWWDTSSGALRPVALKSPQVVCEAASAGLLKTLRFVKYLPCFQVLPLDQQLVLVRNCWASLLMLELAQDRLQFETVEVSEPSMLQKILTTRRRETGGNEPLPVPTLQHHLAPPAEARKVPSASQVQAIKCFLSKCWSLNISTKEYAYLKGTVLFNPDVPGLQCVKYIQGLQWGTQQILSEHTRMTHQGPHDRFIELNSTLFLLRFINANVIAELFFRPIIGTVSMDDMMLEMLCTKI
AHR activator: AHR activators, primary screen, cell-based, luminescence, luciferase reporter, human. AHR-responsive luciferase reporter cells. activation, % at 5 µM. 320,000 compounds, 2.5% hits. AID 2796, 2010; in the data active means activation above about 47%;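 further: 0% = vehicle wells and 100% = reference agonist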
hgDAF12 agonist: H. glycines DAF-12 receptor agonists, primary screen, cell-based, luminescence, HEK293, GAL4 fusion, UAS-luciferase. 370,000 compounds, 1.8% hits. HEK293 GAL4-hgDAF12 UAS-luciferase reporter, agonist luminescence; normalized to butyrate control. AID 687014, 2013. Nuclear hormone receptor DAF-12 (Heterodera glycines), GAL4 fusion. activation, % at 6.8 µM;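 active means activation above a cutoff set at the mean of all screened compounds plus 3 SD, cut at about 10% in these data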;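 further: 0% = DMSO wells and 100% = sodium butyrate wells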
hcDAF12 agonist: H. contortus DAF-12 nuclear receptor activators, primary screen, cell-based, luminescence, HEK293, lit1-tk-luc reporter. activation, % at 6.8 µM. HEK293 hcDAF-12 lit1-tk-luc reporter; 0% DMSO, 100% Δ7-dafachronic acid. 370,000 compounds, 1.4% hits. AID 652067, 2013;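 active means activation above the mean of all tested compounds plus 3 SD, cut at about 5.5% in these data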;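 further: 100% = response to 3 µM Δ7-dafachronic acid high control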
DAX1 inh-2: DAX1 (NR0B1) inhibitors on StAR promoter, primary screen, cell-based, luminescence, SF-1 (NR5A1), full-length DAX-1; HEK293T StAR-luciferase reporter, SF-1/DAX-1 repression relief; inhibition, % at 6.8 µM; 370,000 compounds, 1.1% hits;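 active means inhibition above the mean over all tested compounds plus 3 SD, cut at about 3.6% in these data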;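 further: 0% = DAX-1 cells with DMSO and 100% = cells lacking DAX-1 with DMSO; higher inhibition means more luminescence from relief of DAX-1 repression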
ssDAF-12 act: S. stercoralis DAF-12 nuclear receptor activators, primary screen, cell-based, luminescence, HEK293, GRIP1 co-expression, lit1-tk-luc; Nuclear hormone receptor DAF-12 (Strongyloides stercoralis); HEK293 ssDAF-12/GRIP1 lit1-tk-luc reporter; % of 3 µM dafachronic acid response; activation, % at 6.8 µM; 370,000 compounds, 1% hits;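 active means activation above the mean over all tested compounds plus 3 SD, cut at about 0.9% in these data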;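 further: 0% = DMSO-only wells and 100% = 3 µM delta7-dafachronic acid wells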
hgDAF12 conf: H. glycines DAF-12 receptor agonists, confirmation, cell-based, luminescence, HEK293, GAL4-LBD fusion; shares compounds with hgDAF12 agonist; activation, % at 6.8 µM; 3,300 compounds, 80% hits; HEK293 GAL4-hgDAF12 luciferase reporter, agonist mode; percent of butyrate response;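 active means mean activation over triplicate wells above the hit cutoff derived from the earlier primary screen, cut at about 11% in these data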;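 further: 0% = DMSO low control and 100% = 2 mM sodium butyrate high control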
LXR ag 2: LXR agonists, Gal4 luciferase reporter, confirmation, counter-screen for hgDAF-12 agonist project, cell-based, luminescence, HEK293, H. glycines campaign; shares compounds with hgDAF12 agonist; 3,300 tested, under 10 active; AID 743051, 2013; activation, % at 6.8 µM; 24 h;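 active means mean activation of the triplicate above a set limit carried over from the primary screen, none filed active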
Target sequence (P55055 whole entry, looked up, the tested form may be a part): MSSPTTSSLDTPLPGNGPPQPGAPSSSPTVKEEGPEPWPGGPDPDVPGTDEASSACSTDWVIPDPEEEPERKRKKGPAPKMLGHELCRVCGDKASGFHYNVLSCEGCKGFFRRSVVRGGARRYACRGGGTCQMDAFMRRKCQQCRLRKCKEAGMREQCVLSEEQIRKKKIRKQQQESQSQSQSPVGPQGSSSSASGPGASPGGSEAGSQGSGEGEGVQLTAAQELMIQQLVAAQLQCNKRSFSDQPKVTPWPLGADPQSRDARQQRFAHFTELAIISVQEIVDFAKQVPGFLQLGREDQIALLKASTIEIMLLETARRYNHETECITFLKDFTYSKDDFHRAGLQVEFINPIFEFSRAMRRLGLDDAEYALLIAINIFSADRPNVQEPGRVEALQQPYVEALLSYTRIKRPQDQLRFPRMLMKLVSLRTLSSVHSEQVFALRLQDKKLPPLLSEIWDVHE
Starred values were filed as active, the others as inactive; . = not tested or not shown.

SMILES | DAX1 inh-1 | AHR activator | hgDAF12 agonist | hcDAF12 agonist | DAX1 inh-2 | ssDAF-12 act | hgDAF12 conf | LXR ag 2
CCc1nn(CC(=O)NCCCN(C)Cc2ccccc2)c(=O)c2cc3sc(C)cc3n12 | 0.5 | 5.7 | 0.3 | -0.7 | 1.8 | -0.8 | . | .
O=C(O)c1cc(N2CCOCC2)nc2ccccc12 | 1.4 | 0.3 | -0.4 | -1.3 | 0.0 | -1.7 | . | .
Cc1ccc(-c2cc(N)n(-c3ccc(F)cc3)n2)cc1 | 0.5 | 18.9 | 14.7* | 5.4 | 4.3* | -0.6 | 9.9 | 0.6
Cc1ccc(/C=N/N2CCN(c3ccccc3)CC2)cc1 | 0.5 | -4.2 | 5.9 | -0.2 | -0.5 | -1.2 | . | .
NC(c1csc(Nc2nccc(C(F)(F)F)n2)n1)C1CCCCC1 (stereo not given) | . | . | 2.9 | 2.4 | 0.0 | -0.3 | . | .
CCOc1ccc(NC(=O)c2ccc(F)cc2F)cc1 | 0.1 | -7.9 | 9.7 | 1.7 | 1.6 | -0.2 | . | .
C=CCn1c(SCC(=O)c2ccccc2)nnc1-c1ccc2c(c1)OCO2 | 0.2 | 2.8 | -1.0 | 0.1 | -0.6 | -1.4 | . | .
Cc1ccccc1CN1CCCCC(NC(=O)c2ccccc2C)C1=O (stereo not given) | . | . | -0.3 | -0.4 | -1.3 | -0.9 | . | .
C/C(=N/NC(=O)c1cc(C2CC2)[nH]n1)c1cccs1 | -1.8 | -15.9 | 14.8* | 5.7* | 3.8* | 0.0 | 8.9 | 1.0
Cc1nn(C(=O)c2cccs2)c(N)c1-c1ccccc1 | 3.1 | -0.6 | 15.0* | 4.7 | 3.7* | -0.5 | 16.6* | 0.5
CCCc1nc2ccc(C)cn2c1Cc1ccc(C)cc1 | . | . | 13.8* | 4.5 | 1.3 | -0.2 | 9.3 | 0.5
CCOC(=O)c1ccc2nc3c(cc2c1)CCS3 | 0.9 | 9.0 | 15.6* | 1.7 | 0.2 | 0.2 | 11.3* | 0.4
CC1(C)C(=O)Nc2ccccc2N1C(=O)COC(=O)COc1ccc(C#N)cc1 | 0.8 | -0.3 | -1.1 | 0.5 | -0.8 | -0.9 | . | .
COc1cccc(NC(=O)Nc2nc3ncccn3c2-c2ccc(C)cc2)c1 | . | . | 13.8* | -0.1 | 0.1 | -0.1 | 5.5 | 0.2
Cc1cc(C)nc(NC(=O)c2cccc(Br)c2)n1 | 0.1 | 32.1 | -1.3 | -0.4 | -0.3 | -0.8 | . | .
O=C(CCc1nc(-c2ccccc2F)no1)NC1CCCCC1 | -0.7 | -2.0 | -3.3 | -1.9 | 0.5 | -0.5 | . | .
CC(=O)Oc1ccc2c(=O)c(Oc3ccccc3)coc2c1OC(C)=O | 0.2 | 3.1 | -2.1 | -1.0 | -0.6 | -0.7 | . | .
Cc1ccc(S(=O)(=O)/N=C(/c2ccc(F)cc2)N2CCCCC2)cc1 | -2.8 | -1.2 | 0.7 | -1.1 | -0.3 | -1.1 | . | .
CC1=Nc2ccccc2N=C(NC(=O)c2ccccc2)C1c1ccc(Cl)cc1 (stereo not given) | 0.5 | -0.5 | 18.3* | -0.3 | 1.6 | -0.3 | -2.7 | 0.0
O=C(/C=C/c1cccc(F)c1)Nc1nccs1 | 2.2 | 19.4 | 14.8* | 5.0 | 3.0 | 0.4 | 14.7* | 0.6
O=c1c(-c2ccc3c(c2)OCCO3)coc2cc(OC3OC(CO)C(O)C(O)C3O)ccc12 (stereo not given) | 1.2 | 7.4 | 16.8* | 5.8* | 3.6 | 0.3 | 14.1* | 1.1
CCOC(=O)c1nc(C)sc1-c1ccnn1S(=O)(=O)c1cccc(Cl)c1 | 0.0 | 6.8 | -2.8 | -3.3 | -0.6 | -1.9 | . | .
Clc1ccc2nc(CSCc3ccccc3)cn2c1 | 2.1 | 1.0 | 18.9* | 2.4 | 4.0* | 0.9* | 14.2* | 0.8
Cc1ccc(OCC(=O)Nc2ccccc2F)cc1C | 1.6 | -1.6 | 16.2* | 3.4 | 3.5 | 0.6 | 12.8* | 0.5
COc1ccc(OC)c(-c2cc(C(=O)NCCCn3ccnc3)no2)c1 | -0.7 | -0.4 | -1.0 | -1.1 | -0.7 | -1.6 | . | .
SMILES | DAX1 inh-1 | AHR activator | hgDAF12 agonist | hcDAF12 agonist | DAX1 inh-2 | ssDAF-12 act | hgDAF12 conf | LXR ag 2
Cc1ccnc(NC(=O)C2COc3ccccc3O2)c1 (stereo not given) | 2.9 | -3.5 | 13.7* | 3.2 | 3.8* | 0.2 | 16.9* | 0.8
Cc1ccc(C(=O)Nc2ccc(SC(F)F)cc2)s1 | 2.5 | -1.6 | 19.7* | 5.3 | 4.2* | -0.5 | 12.7* | 0.6
c1ccc(-c2cn3nc(-c4ccccc4)cnc3n2)cc1 | 3.8 | 1.7 | 16.8* | 1.6 | 3.1 | -0.6 | 8.0 | 0.2
COc1ccccc1N1CCN(C(=O)c2[nH]c(C(F)(F)F)nc2-c2ccccc2)CC1 | . | . | 0.1 | 1.0 | -1.7 | -1.1 | . | .
Cc1cccc(NC(=O)CSc2nccn2Cc2ccco2)c1 | 2.3 | 1.8 | 14.0* | 2.0 | 3.9* | -0.8 | 13.0* | 0.5
COc1ccccc1Cc1c(-c2cccc(Cl)c2)nc2ccc(C)cn12 | . | . | 14.9* | 2.3 | 2.9 | -0.4 | 4.5 | 0.2
O=C(NC1CCCC1)c1cc(-c2cccs2)on1 | 4.7* | 0.8 | 47.4* | 6.1* | 2.5 | 0.4 | 42.7* | 0.8
Cn1nnc(NCc2cc(Br)ccc2OCc2ccccc2F)n1 | -0.3 | 10.3 | 17.5* | -1.5 | -0.3 | -1.8 | 1.6 | 0.0
O=c1c(-c2cccnc2)nc2ccccc2n1C(c1ccccn1)c1nc2ccccc2[nH]1 (stereo not given) | . | . | -0.6 | 0.7 | 0.3 | -1.0 | . | .
O=C(Cn1cnc(S(=O)(=O)N2CCCC2)c1)Nc1cccc(F)c1 | 0.3 | -0.6 | -0.2 | -1.2 | -0.1 | -1.0 | . | .
CCOc1ccc(NC(c2ccccn2)c2oc(CO)cc(=O)c2O)cc1 (stereo not given) | 1.7 | 26.6 | 14.1* | 4.4 | 3.1 | 1.4* | 13.1* | 0.3
O=C1c2sc3nc4ccccc4n3c2C(=O)N1c1ccccc1Cl | -0.3 | 2.5 | 1.5 | 0.5 | -0.2 | -0.9 | . | .
COc1ccc(CC(=O)Nc2ccccc2C(F)(F)F)cc1S(=O)(=O)N1CCOCC1 | 1.1 | . | 1.7 | -0.6 | -1.1 | -0.9 | . | .
Cc1cc(C)n2nc(C(=O)Nc3ccc4c(c3)OCO4)cc2n1 | 1.6 | -9.8 | 14.9* | 4.4 | 4.2* | 0.3 | 14.7* | 0.8
CCNC(=O)c1sc2cc(C)ccc2c1Cl | 1.3 | -12.4 | 14.9* | 3.3 | 0.6 | 0.1 | 10.0 | 0.2
